According to PubChem BioAssay AID1159580 (chemical genetic matrix, 2015):
About 2,000 (36%) of roughly 5,500 compounds were called active. Roughly 18% stayed inconclusive and do not appear here. Cut-off read from the data, not from the text of the source: active = normalized growth mostly below about 0.91 (no sharp cut-off); inconclusive = no clear call, values can overlap the other calls; inactive = mostly above about 0.92. The list shows a part of the results.

Assay: chemical genetic growth profiling, strain panel (AID 1159580);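 note: tested at 20 µM; growth read once vehicle control cultures reached saturation at 30 °C; 1 = growth at the plate median or of vehicle wells; lower values mean less growth of the strain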
Conditions: growth OD

Measured: normalized growth

CCCOc1ccc2nc(NC(=O)OC)[nH]c2c1
inactive: S. cerevisiae deletion strains, locus YJR075W, strain HOC1, active compounds read low 0.992 | S. cerevisiae deletion strains, locus YKL009W, strain mrt4, active compounds read low 0.99 | S. cerevisiae deletion strains, locus YKL068W, active compounds read low 0.995 | S. cerevisiae deletion strains, locus YKL085W, strain MDH1 (second series), active compounds read low 0.995 | S. cerevisiae deletion strains, locus YKL085W, strain MDH1, active compounds read low 0.995 | S. cerevisiae deletion strains, locus YKL160W, strain elf1, active compounds read low 1.02 | S. cerevisiae deletion strains, locus YKL190W, strain CNB1, active compounds read low 1.02 | S. cerevisiae deletion strains, locus YKR001C, strain vps1, active compounds read low 0.96 | S. cerevisiae deletion strains, locus YKR026C, strain gcn3, active compounds read low 1.02 | S. cerevisiae deletion strains, locus YKR091W, strain srl3, active compounds read low 1.01 | S. cerevisiae deletion strains, locus YLL001W, strain dnm1, active compounds read low 1.01 | S. cerevisiae deletion strains, locus YLL026W, active compounds read low 1.01 | S. cerevisiae deletion strains, locus YLL041C, strain sdh2, active compounds read low 1.01 | S. cerevisiae deletion strains, locus YLR027C, strain aat2, active compounds read low 1.01 | S. cerevisiae deletion strains, locus YLR039C, strain RIC1, active compounds read low 0.833 | S. cerevisiae deletion strains, locus YLR058C, strain SHM2, active compounds read low 0.99 | S. cerevisiae deletion strains, locus YLR102C, strain apc9, active compounds read low 0.981 | S. cerevisiae deletion strains, locus YLR113W, strain HOG1, active compounds read low 1.03 | S. cerevisiae deletion strains, locus YLR221C, strain rsa3, active compounds read low 1.01 | S. cerevisiae deletion strains, locus YLR258W, strain gsy2, active compounds read low 1.01 | S. cerevisiae deletion strains, locus YLR262C, strain YPT6 (second series), active compounds read low 0.955 | S. cerevisiae deletion strains, locus YLR262C, strain YPT6, active compounds read low 0.849 | S. cerevisiae deletion strains, locus YLR268W, strain sec22, active compounds read low 0.971 | S. cerevisiae deletion strains, locus YLR320W, strain mms22, active compounds read low 1.04 | S. cerevisiae deletion strains, locus YLR330W, strain CHS5, active compounds read low 0.989 | S. cerevisiae deletion strains, locus YLR342W, strain FKS1 (second series), active compounds read low 0.973 | S. cerevisiae deletion strains, locus YLR342W, strain FKS1, active compounds read low 1.03 | S. cerevisiae deletion strains, locus YLR357W, strain rsc2, active compounds read low 1.02 | S. cerevisiae deletion strains, locus YLR370C, strain arc18, active compounds read low 1.02 | S. cerevisiae deletion strains, locus YLR371W, strain rom2, active compounds read low 0.983 | S. cerevisiae deletion strains, locus YLR384C, strain iki3, active compounds read low 1.01 | S. cerevisiae deletion strains, locus YLR418C, strain cdc73, active compounds read low 0.878 | S. cerevisiae deletion strains, locus YML016C, strain PPZ1, active compounds read low 0.983 | S. cerevisiae deletion strains, locus YML032C, strain rad52, active compounds read low 0.982 | S. cerevisiae deletion strains, locus YML120C, strain ndi1, active compounds read low 1.02 | S. cerevisiae deletion strains, locus YMR058W, strain fet3, active compounds read low 1.01 | S. cerevisiae deletion strains, locus YMR078C, strain ctf18, active compounds read low 0.979 | S. cerevisiae deletion strains, locus YMR125W, strain sto1, active compounds read low 1.02 | S. cerevisiae deletion strains, locus YMR129W, active compounds read low 1.02 | S. cerevisiae deletion strains, locus YMR205C, strain PFK2, active compounds read low 1.03 | S. cerevisiae deletion strains, locus YMR223W, strain ubp8, active compounds read low 0.96 | S. cerevisiae deletion strains, locus YMR231W, strain pep5, active compounds read low 1.01 | S. cerevisiae deletion strains, locus YMR263W, strain SAP30, active compounds read low 0.989 | S. cerevisiae deletion strains, locus YMR307W, strain GAS1, active compounds read low 0.844 | S. cerevisiae deletion strains, locus YNL067W, strain RPL9B, active compounds read low 1.01 | S. cerevisiae deletion strains, locus YNL071W, strain lat1, active compounds read low 1.02 | S. cerevisiae deletion strains, locus YNL128W, strain TEP1, active compounds read low 0.975 | S. cerevisiae deletion strains, locus YNL183C, strain NPR1, active compounds read low 1.01 | S. cerevisiae deletion strains, locus YNL209W, strain ssb2, active compounds read low 1.02 | S. cerevisiae deletion strains, locus YNL233W, strain BNI4, active compounds read low 1.01 | S. cerevisiae deletion strains, locus YNL248C, strain rpa49, active compounds read low 1.02 | S. cerevisiae deletion strains, locus YNL250W, strain rad50, active compounds read low 0.98 | S. cerevisiae deletion strains, locus YNL271C, strain bni1, active compounds read low 0.986 | S. cerevisiae deletion strains, locus YNL298W, strain CLA4, active compounds read low 0.965 | S. cerevisiae deletion strains, locus YNL307C, strain MCK1, active compounds read low 0.972 | S. cerevisiae deletion strains, locus YNL322C, strain KRE1 (second series), active compounds read low 1 | S. cerevisiae deletion strains, locus YNL322C, strain KRE1, active compounds read low 1 | S. cerevisiae deletion strains, locus YNR049C, strain mso1, active compounds read low 1.01 | S. cerevisiae deletion strains, locus YNR052C, strain pop2, active compounds read low 0.977 | S. cerevisiae deletion strains, locus YOL006C, strain TOP1, active compounds read low 0.983 | S. cerevisiae deletion strains, locus YOL012C, strain htz1 0.822 | S. cerevisiae deletion strains, locus YOL147C, strain pex11, active compounds read low 0.975 | S. cerevisiae deletion strains, locus YOR001W, strain rrp6, active compounds read low 1.02 | S. cerevisiae deletion strains, locus YOR061W, strain CKA2, active compounds read low 0.992 | S. cerevisiae deletion strains, locus YOR069W, strain VPS5, active compounds read low 0.993 | S. cerevisiae deletion strains, locus YOR070C, strain gyp1, active compounds read low 1.01 | S. cerevisiae deletion strains, locus YOR080W, strain dia2, active compounds read low 1.02 | S. cerevisiae deletion strains, locus YOR083W, strain WHI5, active compounds read low 1.02 | S. cerevisiae deletion strains, locus YOR106W, strain vam3, active compounds read low 0.999 | S. cerevisiae deletion strains, locus YOR136W, strain idh2, active compounds read low 0.995 | S. cerevisiae deletion strains, locus YOR144C, strain elg1, active compounds read low 0.988 | S. cerevisiae deletion strains, locus YOR184W, strain ser1, active compounds read low 0.957 | S. cerevisiae deletion strains, locus YOR231W, strain MKK1, active compounds read low 1.07 | S. cerevisiae deletion strains, locus YOR265W, strain rbl2, active compounds read low 1.01 | S. cerevisiae deletion strains, locus YOR270C, strain vph1, active compounds read low 1.02 | S. cerevisiae deletion strains, locus YOR290C, strain snf2, active compounds read low 1.01 | S. cerevisiae deletion strains, locus YOR316C, strain cot1, active compounds read low 0.983 | S. cerevisiae deletion strains, locus YPL051W, strain arl3, active compounds read low 1.01 | S. cerevisiae deletion strains, locus YPL078C, strain atp4, active compounds read low 1.02 | S. cerevisiae deletion strains, locus YPL106C, strain sse1, active compounds read low 1.02 | S. cerevisiae deletion strains, locus YPL240C, strain hsp82, active compounds read low 1.01 | S. cerevisiae deletion strains, locus YPL256C, strain CLN2, active compounds read low 1.02 | S. cerevisiae deletion strains, locus YPR119W, strain clb2, active compounds read low 0.987 | S. cerevisiae deletion strains, locus YPR141C, strain kar3, active compounds read low 0.993 | S. cerevisiae deletion strains, locus YPR163C, strain tif3, active compounds read low 0.982 | S. cerevisiae deletion strains, locus YPR167C, strain met16, active compounds read low 0.977 | S. cerevisiae deletion strains, strain wtn01, active compounds read low 0.967 | S. cerevisiae strains, strain wild type, active compounds read low 0.995
active: S. cerevisiae deletion strains, locus YML124C, strain tub3, active compounds read low 0.88 | S. cerevisiae deletion strains, locus YNL153C, strain GIM3, active compounds read low 0.438 | S. cerevisiae deletion strains, locus YPL241C, strain CIN2, active compounds read low 0.606
